ELG1 genotoxic: induces genotoxicity in HEK293T cells with luciferase-tagged ELG1 | Potency, µM (highest dose often 46 µM), most hits filed as activators | AID 504466 | 1.3% of 330,000 active | HEK293T ELG1-luciferase reporter, luminescence, 16 h; note: nearly all actives have a fitted effect of over 60% in size
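DMSO vehicle served as control against compound-treated ELG1-luciferase HEK293T cells; exposure lasted 16 hr at 37 °C and 5% CO2, followed by ONE-Glo luminescence detection after 30 min.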
FLuc counter: counter-screen for miR-21 project: firefly luciferase inhibitors or activators; Potency, µM (series often up to 57.5 µM), hits mostly inhibitors; P08659; 6.9% of 360,000 active; purified FLuc, Km substrates, luminescence inhibition; note: nearly all actives have a fitted effect of over 55% in size
Target sequence (P08659 whole entry, looked up): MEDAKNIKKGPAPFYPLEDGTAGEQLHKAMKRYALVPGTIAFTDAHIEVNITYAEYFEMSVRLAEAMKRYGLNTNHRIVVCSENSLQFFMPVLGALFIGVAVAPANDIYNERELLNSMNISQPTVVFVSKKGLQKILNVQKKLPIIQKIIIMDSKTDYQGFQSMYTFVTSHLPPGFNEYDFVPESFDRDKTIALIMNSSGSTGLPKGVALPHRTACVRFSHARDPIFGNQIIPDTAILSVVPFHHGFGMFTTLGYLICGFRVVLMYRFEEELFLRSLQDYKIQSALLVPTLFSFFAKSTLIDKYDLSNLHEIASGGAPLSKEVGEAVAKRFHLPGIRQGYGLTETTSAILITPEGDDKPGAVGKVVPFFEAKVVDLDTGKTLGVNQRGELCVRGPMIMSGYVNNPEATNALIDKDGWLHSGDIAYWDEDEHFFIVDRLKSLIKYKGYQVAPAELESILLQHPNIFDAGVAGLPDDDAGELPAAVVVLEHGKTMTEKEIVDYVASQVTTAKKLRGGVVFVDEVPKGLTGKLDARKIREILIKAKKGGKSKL
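Biochemical qHTS of compounds, final roughly 60 µM downward over six points, against 10 nM purified firefly luciferase using Km concentrations of substrates (10 uM D-luciferin, 10 uM ATP) in Tris acetate pH 7.5 buffer; luminescence output.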
NPC1 promoter act: NPC1 promoter activation; Huh7 NPC1 promoter luciferase reporter, 24 h; Potency, µM (top dose mostly 9.22 µM), actives largely listed as activators; 2.4% of 320,000 active; note: nearly all actives have a fitted effect of over 60% in size
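Luminescence from an NPC1 promoter-driven luciferase reporter in stably transfected Huh7 cells was measured after 24 h compound treatment at 37 °C, followed by 10 min ambient incubation with luciferase detection reagent.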
SMN2 splice up: increases expression of the SMN2 splice variant; HEK293 SMN2-luciferase splicing reporter, luminescence, 30-36 h; Potency, µM (highest dose often 46.1 µM), hits mostly activators; 2.8% of 210,000 active; AID 1458; note: nearly all actives have a fitted effect of over 55% in size
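HEK293 cells carry an SMN2 […]–luciferase reporter in which exon 7 inclusion puts luciferase in frame. Cells were plated 10-12 h before compound addition, then incubated 30-36 h at 37C. ONE-Glo luminescence was read; sodium butyrate at 4.5 mM final served as control.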
Rab9 prom act: activators of Rab9 promoter; Huh7 Rab9 promoter-luciferase reporter, luminescence, 24 h; Potency, µM (series often up to 9.22 µM), hits mostly activators; 2.8% of 320,000 active; AID 485297; note: nearly all actives have a fitted effect of over 60% in size
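Huh7 cells stably carrying Rab9 promoter–luciferase reporter, plated 1500 cells/well, compound added after 2 h and incubated 24 h at 37 °C; luciferase luminescence then read after 10 min with detection reagent.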
Of the large screens only hits and unclear results are named; the others gave an inactive call; ! = a repeat was not active. Compounds with a hit are over-represented: about 7.5% of the library has one in this group of screens. Calls come from the whole dose curve; as a rule, active = well fitted curve in the direction sought with a large enough effect; inconclusive = small, poorly fitted or top-dose-only effect, or another doubt; inactive = no such curve, though single readings can be large; an effect the other way counts as inactive or inconclusive.

COc1ccc(C2=Nc3ccccc3OC2)cc1	ELG1 genotoxic 0.52µM, FLuc counter 0.85µM, NPC1 promoter act 1.6µM, SMN2 splice up inconclusive, Rab9 prom act 1.6µM
Cc1ccc(Nc2cc(C)nc(-c3ccccc3O)n2)cc1	ELG1 genotoxic inconclusive, FLuc counter 23.9µM
O=C1CSC(=S)N1/N=C/C=C/c1ccccc1	FLuc counter inconclusive
Cc1cc(C(=O)Nc2nc(C)c(C(=O)N(C)C)s2)ccc1[N+](=O)[O-]	ELG1 genotoxic 2.6µM, FLuc counter 4.3µM, NPC1 promoter act 0.35µM, SMN2 splice up 1.8µM, Rab9 prom act 0.45µM
Cn1c(/N=C/c2c[nH]c3ccccc23)nc2ccccc21	FLuc counter 0.135µM (no result: SMN2 splice up)
O=C(c1ccc(-c2ccccc2)cc1)C1CCCN(Cc2ccncc2)C1 (stereo not drawn)	ELG1 genotoxic inconclusive, FLuc counter 7.6µM, NPC1 promoter act 4µM, Rab9 prom act 1.3µM (no result: SMN2 splice up)
COc1ccc(Cl)cc1N1C(=O)CN(Cc2cc(OC)c(OC)c(OC)c2)C1=S	none (no result: SMN2 splice up)
CN(C)c1ccc(/C=C2\CCCCC2=O)cc1	ELG1 genotoxic 5.8µM, FLuc counter 2.69µM, NPC1 promoter act 3.55µM, SMN2 splice up 22.4µM, Rab9 prom act 3.16µM
COc1ccc(-n2c3c(cc(-c4nc(-c5ccc(C)cc5)cs4)c2=O)C(=O)CC(C)(C)C3)cc1	none (no result: ELG1 genotoxic, NPC1 promoter act, Rab9 prom act)
Cc1ccnc(NC(=O)CC(NC(=O)c2ccccc2Cl)c2ccccc2)c1 (stereo not drawn)	ELG1 genotoxic 20.6µM, FLuc counter 10.7µM (no result: SMN2 splice up)
CCC1CCCCN1CCCNC(=O)Cn1ncn2nc(-c3ccc(OC)cc3)cc2c1=O (stereo not drawn)	ELG1 genotoxic inconclusive, FLuc counter 24µM, Rab9 prom act inconclusive (no result: SMN2 splice up)
CSc1ccc(Cl)c(C(=O)NNC(=O)c2csc(N3CCOCC3)n2)c1	none (no result: SMN2 splice up)
c1ccc2c(N3CCOCC3)c3c(nc2c1)CCC3	none (no result: SMN2 splice up)
Cc1cc(=O)oc2c(OS(C)(=O)=O)c(OS(C)(=O)=O)ccc12	none (no result: ELG1 genotoxic, FLuc counter, NPC1 promoter act, Rab9 prom act)
CCOc1ccc(NS(=O)(=O)c2ccc3[nH]cc(C(=O)NCCOC)c(=O)c3c2)cc1	ELG1 genotoxic inconclusive, FLuc counter 11µM!, NPC1 promoter act 2.5µM, SMN2 splice up 13µM!, Rab9 prom act 2µM
COCCn1c(C)cc(C(=O)CSc2nnc3ccccn23)c1C	ELG1 genotoxic 0.58µM, FLuc counter 1.3µM, NPC1 promoter act inconclusive, SMN2 splice up inconclusive, Rab9 prom act inconclusive
COc1ccc(-c2nc(C)c(CCNC(=O)C(=O)Nc3ccccc3C#N)s2)cc1OC	none (no result: ELG1 genotoxic, NPC1 promoter act, SMN2 splice up, Rab9 prom act)
CCC1CCCCN1CCCNC(=O)c1[nH]c2ccccc2c1Sc1ccc(Cl)cc1 (stereo not drawn)	none (no result: ELG1 genotoxic, NPC1 promoter act, SMN2 splice up, Rab9 prom act)
Cc1ccc(-c2cc(NC(=O)c3ccccc3Cl)on2)cc1	FLuc counter inconclusive, SMN2 splice up 13µM (no result: ELG1 genotoxic, NPC1 promoter act, Rab9 prom act)
CC1CCc2[nH]c3ccc(C(=O)NCC4CCCO4)cc3c2C1 (stereo not drawn)	FLuc counter 9.5µM, Rab9 prom act inconclusive (no result: SMN2 splice up)
O=C(c1ccccc1)C(O)C(c1ccccc1)N1CCOCC1 (stereo not drawn)	none (no result: SMN2 splice up)
O=[N+]([O-])c1ccc(NCc2ccccc2)nc1	ELG1 genotoxic inconclusive, FLuc counter 21µM, SMN2 splice up inconclusive
Cc1nc(-c2ccc(NC(=O)Cc3ccccc3)cc2)cs1	FLuc counter 8.5µM, NPC1 promoter act inconclusive, Rab9 prom act inconclusive (no result: SMN2 splice up)
CCCCCN(C(=O)CCC(=O)OCCOc1ccc(OCC)cc1)c1c(N)n(CCCC)c(=O)[nH]c1=O	none (no result: SMN2 splice up)
Oc1ccccc1-c1nnc(COc2ccc(Cl)cc2Cl)o1	ELG1 genotoxic 13µM, FLuc counter inconclusive, SMN2 splice up inconclusive
COc1cccc(-c2cc(C(=O)NCC3CCCO3)c3ccccc3n2)c1 (stereo not drawn)	FLuc counter 26.9µM
Cc1ccc(NC(=O)c2ccc(OC(=S)N3CCOCC3)cc2)cc1	ELG1 genotoxic inconclusive, NPC1 promoter act inconclusive, Rab9 prom act 2µM
COc1cccc(CNC(=O)c2cccc(NC(=O)c3nsc4ccccc34)c2)c1	FLuc counter 6.75µM (no result: ELG1 genotoxic, NPC1 promoter act, SMN2 splice up, Rab9 prom act)
Cc1ccc(/C=N\Nc2cn[nH]c(=O)c2Cl)cc1	ELG1 genotoxic 21µM, FLuc counter 24µM, Rab9 prom act inconclusive
COc1ccc(Cl)cc1NC(=O)Nc1ccc(C(=O)N2CCCC2)cc1	FLuc counter 21.3µM (no result: SMN2 splice up)
CCCOc1ncnc2c1[nH]c1ccc(C)cc12	ELG1 genotoxic inconclusive, FLuc counter 1.2µM, NPC1 promoter act 2.8µM, Rab9 prom act inconclusive (no result: SMN2 splice up)
COc1cc(CNc2ncn[nH]2)ccc1OCc1cccc(C)c1	ELG1 genotoxic inconclusive, FLuc counter 19µM, NPC1 promoter act inconclusive, Rab9 prom act inconclusive (no result: SMN2 splice up)
O=C(NCc1ccco1)C1CCCN1C(=O)Nc1ccccc1Cl (stereo not drawn)	none
COc1cc(C(=O)N/N=C/c2ccc(OC(=O)c3ccccc3Cl)c(OC)c2)ccc1O	FLuc counter inconclusive (no result: SMN2 splice up)
Cc1ccc2nc(SCC(=O)N3CCOCC3)[nH]c2c1	ELG1 genotoxic 9.2µM, FLuc counter 6.75µM, NPC1 promoter act 2.51µM, SMN2 splice up inconclusive, Rab9 prom act 1.58µM
Cc1cc(Cl)ccc1OCC(=O)NC1CCCC1	ELG1 genotoxic inconclusive, FLuc counter inconclusive
COCCCNC(=O)COC(=O)c1ccc(-c2nc3ccccc3s2)s1	FLuc counter 5.4µM, SMN2 splice up 13µM, Rab9 prom act inconclusive
O=C(NCc1ccc(Cl)cc1)c1cccc(NC(=O)c2ccccc2)c1	none
COc1ccccc1NC(=O)c1cc(=O)[nH]c2ccccc12	none (no result: SMN2 splice up)
Cc1cccc(CS(=O)(=O)Cc2ccc(C(=O)NC3CCCCCC3)o2)c1	none (no result: SMN2 splice up)
CCOC(=O)c1cc2c(nc1N)CCCC2	none (no result: SMN2 splice up)
COc1ccc(Cl)cc1NC(=O)CSc1nnc(C2CC2)n1N	none (no result: SMN2 splice up)
CCCCOc1ccc(C(=O)Nc2cc(-c3ccc(C)cc3)no2)cc1	none (no result: ELG1 genotoxic, NPC1 promoter act, Rab9 prom act)
O=C(CSc1nc(-c2ccccc2)c(-c2ccccc2)[nH]1)N1CCN(S(=O)(=O)c2ccccc2)CC1	none
Cc1c(NS(=O)(=O)c2cccc(C(=O)Nc3cccc(F)c3)c2)c(=O)n(-c2ccccc2)n1C	none (no result: SMN2 splice up)
Cc1ccsc1/C=N/NC(=O)c1nnn(-c2nonc2N)c1C(C)C	FLuc counter 17µM (no result: SMN2 splice up)

Assay outcomes (PubChem BioAssay)
